# PubChem BioAssay (NCATS)
# Results filed as inconclusive are left out. Entries that show only a call come without a potency. Active and inactive are the calls of the source. Calls come from the whole dose curve; as a rule, active = well fitted inhibition curve with a large enough effect; inconclusive = small, poorly fitted or top-dose-only effect; inactive = flat fitted curve, though single readings scatter.
# Biological target: Calcium and integrin-binding protein 1 (Homo sapiens) (UniProt Q99828)
# Assay: Primary qHTS for Identification of Calcium Integrin Binding Protein 1 (CIB1) Competitor (AID 1508620);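 note: GST tagged CIB1 binding a fluorescein labelled alphaIIb integrin peptide tracer; top concentration of the series differs between compounds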
# Procedure, shortened: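 CIB1-GST (1 uM final) and compound incubated 15 min at room temperature before adding FITC-alphaIIb peptide tracer (100 nM final). Competition for binding read by fluorescence polarization (ex 480, em 540) after another 15 min at room temperature.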
# Chain of Calcium and integrin-binding protein 1 (Homo sapiens) (Q99828 whole entry, looked up): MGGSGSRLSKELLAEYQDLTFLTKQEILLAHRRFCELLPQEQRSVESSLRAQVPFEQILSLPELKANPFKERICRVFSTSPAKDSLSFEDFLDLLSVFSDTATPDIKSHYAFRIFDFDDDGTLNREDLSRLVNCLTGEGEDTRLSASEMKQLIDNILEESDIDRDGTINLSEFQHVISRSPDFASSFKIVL
row,Compound,Potency
1,O=C1Nc2ccccc2/C1=C\c1ccc(O)c(Cl)c1,inactive
2,Cc1ccc(OCCn2c(CCNC(=O)c3cccc4cc[nH]c34)nc3ccccc32)cc1,inactive
3,COc1ccc(C2Nc3ccccc3C(=O)N2CCc2ccc(Cl)cc2Cl)cc1COc1ccc(NC(C)=O)cc1 (stereo not given),inactive
4,COc1ccc(C2N=C(Nc3nc4ccccc4o3)NC3=C2C(=O)CCC3)cc1 (stereo not given),inactive
5,O=C(CNC(=O)c1ccccc1)OC(CCc1ccccc1)C(=O)Nc1cc(C(F)(F)F)ccc1Cl (stereo not given),inactive
6,c1cncc(CNc2ncnc3ccc(-c4ccco4)cc23)c1,inactive
7,N#Cc1c(-c2ccccc2C(F)(F)F)nc2ccccc2c1NCc1ccc(-c2ccnc(C(F)(F)F)c2)cc1,inactive
8,Nc1cc(S(=O)(=O)N2CCN(S(=O)(=O)c3ccc4c(c3)OCCO4)CC2)ccn1,inactive
9,FC(F)(F)c1ccccc1-c1nc(NCc2ccc(-c3ccc4c(c3)OCCO4)cc2)c2ccccc2n1,inactive
10,O=C1Nc2cc(Cl)ccc2/C1=C\c1cc(Cl)c(O)c(Cl)c1,inactive
11,Fc1cccc(CNc2ncnc3ccc(-c4ccccc4Cl)cc23)c1,inactive
12,O=C(CSc1nnc(-c2cccc(S(=O)(=O)N3CCCC3)c2)n1-c1ccccc1)Nc1ccc(Cl)cc1,inactive
13,O=S(=O)(c1ccc2ccccc2c1)N1CCN(S(=O)(=O)c2c(F)cccc2F)CC1,inactive
14,COc1ccc([S+](=O)([O-])N2CCCN([S+](=O)([O-])c3ccc(OC)c(N)c3)CC2)cc1N,inactive
15,O=C(CNC(=O)c1ccc(Cl)cc1)OC(C(=O)Nc1cc(C(F)(F)F)ccc1Cl)c1ccccc1 (stereo not given),inactive
16,CC(C)c1ccccc1-c1ncc(F)c(NC(C)(C)c2ccc(-c3cccnc3)cc2)n1,inactive
17,Cc1ccccc1Nc1nc(C#N)nc(NC2CCCC2)n1,inactive
18,COc1ccc(-c2nnc3n2N=C(c2cc(OC)ccc2OC)CS3)cc1,inactive
19,CS(=O)(=O)/C=C/c1nc(Nc2cc(F)cc(F)c2)c2ncn(CC(F)F)c2n1,inactive
20,CCc1ccc2oc(=O)cc(CN3CCN(c4ccccc4F)CC3)c2c1,inactive
21,Cc1ccsc1CN(C)c1ncnc2ccc(-c3ccc4c(c3)OCO4)cc12,inactive
22,O=C(c1ccccc1O)N(Cc1ccco1)Cc1ccco1,inactive
23,O=C1NS(=O)(=O)C(c2ccccc2)C1c1ccccc1 (stereo not given),inactive
24,CSc1ccccc1-c1ccc(Nc2nc(-c3ccncc3)nc3ccccc23)cc1F,inactive

row,Compound,Potency
1,Cc1ccc(N(C)S(=O)(=O)c2ccc3c(c2)CCC(=O)N3)cc1C,inactive
2,CC(=O)NCc1cc(Cl)c2cccnc2c1O,inactive
3,CCN1CCN(C(=O)CCN(CC(C)C)c2nc(-c3cccs3)nc3ccccc23)CC1,inactive
4,Nc1ccc(NC(=O)Nc2nnc(-c3ccncc3)s2)cc1C(F)(F)F,inactive
5,COc1ccccc1C1=Nn2c(nnc2-c2ccccc2O)SC1,inactive
6,CN(C)CC(=O)NC1CCCc2c1cnn2-c1ccc(F)cc1F (stereo not given),inactive
7,CC(C)(C)c1ccc(C(=O)NCC(=O)OC(C(=O)Nc2cc(C(F)(F)F)ccc2Cl)c2ccccc2)cc1 (stereo not given),inactive
8,Cc1ccc(CCCn2c(CCNC(=O)C3CCCCC3)nc3ccccc32)cc1,inactive
9,Cc1ccc(-c2csc(N3CCC(C(N)=O)CC3)n2)cc1,inactive
10,Cc1csc(CNc2ncnc3ccc(-c4ccc5c(c4)OCCO5)cc23)c1,inactive
11,Cc1cc(-c2ccccc2)n2ncc(C(=O)Nc3ccc(Cl)c(Cl)c3)c2n1,inactive
12,Cc1sc(NC(=O)Cc2ccc3c(c2)OCO3)nc1-c1ccc2c(c1)CCN2C(=O)c1ccccc1Cl,inactive
13,COc1ccc(C(=O)N(Cc2ccco2)Cc2ccco2)c(O)c1,inactive
14,COc1ccc(-c2nc3ccccc3c(=O)n2Cc2ccco2)cc1COc1ccc(NC(C)=O)cc1,inactive
15,O=C(NCc1nnc(-c2cc3ccccc3[nH]2)s1)c1ccccc1,inactive
16,O=C(CN1C(=O)N/C(=C\c2cccn2-c2cccc(C(=O)O)c2)C1=O)Nc1ccc(F)cc1,inactive
17,N#Cc1ccccc1CCc1nc2ncc(Br)cc2[nH]1,inactive
18,COc1ccc(OC2=NS(=O)(=O)c3ccccc32)cc1,inactive
19,COc1cc(OC)cc(C2=Nn3c(nnc3-c3ccccc3OC)SC2)c1,inactive
20,Cc1ccc(CNc2nc(-c3ccccc3C(F)(F)F)nc3ccccc23)cc1,inactive
21,CCC(C)(CCN1CCOCC1)N(Cc1cc2ccccc2n(C)c1=O)C(=O)C1CCCCC1 (stereo not given),inactive
22,O=C(OCC#CCSc1nnc(-c2cccc3ccccc23)o1)c1ccc2ccccc2c1,inactive
23,CCC(=O)NC(C)c1cc(Cl)c2cccnc2c1O (stereo not given),inactive
24,CCC(=O)NC(c1cccs1)c1cc([N+](=O)[O-])c2cccnc2c1OC (stereo not given),inactive

row,Compound,Potency
1,Cc1cnc(-c2ccccc2C(C)C)nc1NCc1ccc(C2CCCNC2)cc1 (stereo not given),inactive
2,COc1ccc(S(=O)(=O)Nc2cc(OC)cc3cccnc23)cc1,inactive
3,Cc1ccc(OCCn2c(CCNC(=O)C3CCCC3)nc3ccccc32)cc1,inactive
4,N#Cc1c(-c2ccc3c(c2)OCO3)no[n+]1[O-],inactive
5,CN(C)c1ccc(C(=O)OCC#CCSc2nnc(-c3cccc4ccccc34)o2)cc1,inactive
6,O=C1CCCC2=C1C(c1[nH]ncc1Cl)NC(=NCCc1ccccc1)N2 (stereo not given),inactive
7,O=C(/C=C/c1ccc([N+](=O)[O-])o1)Nc1cccc([S+](=O)([O-])Nc2ccccc2F)c1,inactive
8,C[C@H](NC(c1ccc(F)cc1)c1ccc2cccnc2c1O)c1ccccc1 (stereo not given in full),inactive
9,CN(CC(=O)Nc1ccc(N2CCOCC2)cc1)Cc1ccccc1O,inactive
10,COc1cccc(CN2C(=O)c3ccccc3NC2c2ccc(OC)c(COc3c(C)cc(NC(C)=O)cc3C)c2)c1 (stereo not given),inactive
11,CC(C)(C)C(=O)N1CCN(c2cccc(Nc3nn4c(=O)c5ccccc5nc4s3)c2)CC1,inactive
12,Cc1ccccc1NS(=O)(=O)c1ccc2c(c1)CCC(=O)N2,inactive
13,O=C(COC(=O)CNC(=O)C1CCCCC1)Nc1ccccc1Cl,inactive
14,Nc1ccc(Nc2cc(O)c3ncccc3c2)cc1,inactive
15,Cc1ccc(NC(=O)c2cnn3c(-c4ccccc4)cc(C)nc23)cc1,inactive
16,O=C(Nc1ccc(Cl)c(Cl)c1)Nc1nnc(-c2cccnc2)s1,inactive
17,CCOC(=O)c1c(-c2ccc(OC)cc2)csc1NC(=O)C1CCCO1 (stereo not given),inactive
18,N#Cc1nc(Nc2cccc([N+](=O)[O-])c2)nc(NC2CCCC2)n1,inactive
19,Cc1ccc(NS(=O)(=O)c2cc3c(cc2F)NC(=O)CC3)cc1C,inactive
20,Cc1cnc(-c2ccccc2C(C)C)nc1NCc1ccc(-c2ccnc(C(F)(F)F)c2)cc1,inactive
21,Cc1ccc(NS(=O)(=O)c2ccc3c(c2)N(C)C(=O)CO3)cc1C,inactive
22,O=C1CCc2cc(S(=O)(=O)Nc3cccnc3)ccc2N1,inactive
23,O=C1CCCC2=C1C1(CCC1)N=C(Nc1nc3ccccc3o1)N2,inactive
24,O=C(CN1C(=O)CC(c2ccco2)Sc2ccccc21)Nc1ccccc1F (stereo not given),inactive

row,Compound,Potency
1,Cc1cc2c(s1)c1cnn(Cc3cccc(Cl)c3)c(=O)c1n2C,inactive
2,COc1cccc(CNc2ccc(S(=O)(=O)Nc3ncccn3)cc2)c1O,inactive
3,COc1cccc(C2c3c(ncn(-c4ccccc4SC)c3=N)Oc3ccc4ccccc4c32)c1 (stereo not given),inactive
4,COc1ccc(C2Nc3ccccc3C(=O)N2Cc2ccncc2)cc1COc1ccc(NC(C)=O)cc1 (stereo not given),inactive
5,CSc1ccc(CNc2ncnc3ccc(-c4c(C)noc4C)cc23)cc1,inactive
6,Cc1cccc2c1NC(=O)/C2=C/c1cc(Cl)c(O)c(Cl)c1,inactive
7,COc1cccc(C2c3c(ncn(-c4ccccc4Cl)c3=N)Oc3ccc4ccccc4c32)c1 (stereo not given),inactive
8,CC(=O)NC(c1ccco1)c1cc(Cl)c2ccc(N3CCCCC3)nc2c1O (stereo not given),inactive
9,CC(=O)Nc1sc2c(c1-c1nc3ccccc3s1)CCN(C(C)=O)C2,inactive
10,C=CCc1cc(F)c(S(=O)(=O)N2CCN(S(=O)(=O)c3ccc4c(c3)OCCO4)CC2)cc1F,inactive
11,CC(C)c1cc(C(C)C)c(S(=O)(=O)Nc2cccc3cccnc23)c(C(C)C)c1,inactive
12,O=C(O)c1ccc(-n2cccc2/C=C2\SC(=O)N(Cc3ccc(F)cc3)C2=O)cc1,inactive
13,CCOc1ccc(CCNC(=O)c2ccnn2Cc2cccc(C)c2)cc1OCC,inactive
14,CC(=O)Nc1sc2c(c1-c1ccc(-c3nn[nH]n3)cc1)CCNC2,inactive
15,CC(C)Oc1cccc(-c2ccnc(N3CCC(C(N)=O)CC3)n2)c1,inactive
16,COc1ccc(C(=O)NCC(=O)OC(C(=O)Nc2cc(C(F)(F)F)ccc2Cl)c2ccccc2)cc1OC (stereo not given),inactive
17,COc1cc(F)c(S(=O)(=O)N2CCN(S(=O)(=O)c3ccc(NC(C)=O)cc3)CC2)c(F)c1,inactive
18,c1nc(OCc2cnc[nH]2)c2cc(-c3ccc4c(c3)OCO4)ccc2n1,inactive
19,NC(N)=NCCC[C@H](NC(=O)CNC(=O)c1ccccc1)C(=O)Nc1cc(C(F)(F)F)ccc1Cl,inactive
20,COc1ccc(C2Nc3ccccc3C(=O)N2Cc2ccc(Cl)cc2)cc1COc1ccc(NC(C)=O)cc1 (stereo not given),inactive
21,COc1ccc(C2Nc3ccccc3C(=O)N2Cc2ccccc2)cc1Oc1ccc(NC(C)=O)cc1 (stereo not given),inactive
22,Cc1cc(NC(=O)Nc2nnc(-c3cccnc3)s2)ccc1F,inactive
23,O=C(CSc1nc2ccccc2[nH]1)N1CCOCC1,inactive
24,c1ccc(OCc2nnc3n2N=C(c2ccccc2)CS3)cc1,inactive

row,Compound,Potency
1,COc1ccc2c(c1)Oc1nc(-c3ccc(C)cc3)nc(SCC(=O)Nc3cccc(C(=O)O)c3)c1C2,inactive
2,CCn1cnc2c(NCCc3cccnc3)nc(C#N)nc21,inactive
3,FC(F)(F)c1cccc(-c2ccc(CNc3nc(-c4ccccc4C(F)(F)F)nc4ccccc34)cc2)c1,inactive
4,CCCCC(O)C(=O)Nc1cc(C(F)(F)F)ccc1Cl (stereo not given),inactive
5,Cc1ccc(OCCn2c(CCNC(=O)Cc3ccccc3F)nc3ccccc32)cc1,inactive
6,Cc1cc(C)nc(NC(=S)N2CCN(c3ccc4cn(C)nc4c3)CC2)c1,inactive
7,COc1cccc(CNc2ccc(S(=O)(=O)Nc3nccs3)cc2)c1,inactive
8,c1nc(NCC2CCCO2)c2ccc(-c3ccc4c(c3)OCO4)cc2n1 (stereo not given),inactive
9,CC1=C(C(=O)Nc2ccccc2C)C(c2ccccc2Br)N=C(Nc2nc3ccccc3o2)N1 (stereo not given),inactive
10,Cn1ncc(Cl)c1C1N=C(Nc2nc3ccccc3o2)NC2=C1C(=O)CCC2 (stereo not given),inactive
11,Cc1cc(C)nc(NC(=S)N2CCN(c3ccc(C(=O)O)cc3)CC2)c1,inactive
12,COc1cc(O)c(C(CC(=O)N2CCCC(COc3ccc(F)cc3)C2)c2ccc3c(c2)OCO3)c(OC)c1 (stereo not given),inactive
13,CCOC(=O)C1CCN(c2ncc(-c3ccc4c(c3)OCCCO4)s2)CC1,inactive
14,Cc1cccc(C)c1-n1c(SCC(=O)Nc2ccc(F)cc2)nnc1-c1cccc([S+](=O)([O-])N2CCCC2)c1,inactive
15,COc1cccc(CNc2ccc([S+](=O)([O-])Nc3cc4ccccc4s3)cc2)c1O,inactive
16,N#Cc1nc(Nc2cccc(-c3ccccc3)c2)nc(NC2CCCC2)n1,inactive
17,O=C(NC1CCCc2c1cnn2-c1ccc(F)cc1F)c1ccc(C2(C(F)(F)F)N=N2)cc1 (stereo not given),inactive
18,CCCn1c(C)nc2c(NCCN(CC)CC)nc(C)nc21,inactive
19,COc1ccc(C(CC(=O)N2CC(C)CC(C)C2)c2c(O)cc(OC)cc2OC)cc1 (stereo not given),inactive
20,CCOC(=O)C1CCN(C(=O)C(C)(C)NC(=O)Nc2cccc(OC)c2)CC1,inactive
21,Fc1cc(Nc2nc(-c3ccncc3)nc3ccccc23)ccc1N1CCCCC1,inactive
22,CC(C)(C)c1ccccc1Nc1nc(C#N)nc(NC2CCCC2)n1,inactive
23,COc1cc(-c2ccc3ncnc(NCc4ccc(C)o4)c3c2)cc(OC)c1OC,inactive
24,c1nc(N2CCOCC2)c2cc(-c3ccc4c(c3)OCO4)ccc2n1,inactive
